# Laboratory results: PubChem BioAssay AID1726 (National Center for Advancing Translational Sciences (NCATS), 2009)
# Results filed as inconclusive are left out. Entries that show only a call come without a potency. Calls of active or inactive are those of the source. Calls come from the whole dose curve; as a rule, active = well fitted curve in the direction sought with a large enough effect; inconclusive = small, poorly fitted or top-dose-only effect, or effect the other way, or another doubt; inactive = no such curve, though single readings can be large or run the other way.
# Biological target: Epidermal growth factor receptor (Homo sapiens) (UniProt P00533)
# Sequence (P00533 whole entry T790M/L858R, looked up): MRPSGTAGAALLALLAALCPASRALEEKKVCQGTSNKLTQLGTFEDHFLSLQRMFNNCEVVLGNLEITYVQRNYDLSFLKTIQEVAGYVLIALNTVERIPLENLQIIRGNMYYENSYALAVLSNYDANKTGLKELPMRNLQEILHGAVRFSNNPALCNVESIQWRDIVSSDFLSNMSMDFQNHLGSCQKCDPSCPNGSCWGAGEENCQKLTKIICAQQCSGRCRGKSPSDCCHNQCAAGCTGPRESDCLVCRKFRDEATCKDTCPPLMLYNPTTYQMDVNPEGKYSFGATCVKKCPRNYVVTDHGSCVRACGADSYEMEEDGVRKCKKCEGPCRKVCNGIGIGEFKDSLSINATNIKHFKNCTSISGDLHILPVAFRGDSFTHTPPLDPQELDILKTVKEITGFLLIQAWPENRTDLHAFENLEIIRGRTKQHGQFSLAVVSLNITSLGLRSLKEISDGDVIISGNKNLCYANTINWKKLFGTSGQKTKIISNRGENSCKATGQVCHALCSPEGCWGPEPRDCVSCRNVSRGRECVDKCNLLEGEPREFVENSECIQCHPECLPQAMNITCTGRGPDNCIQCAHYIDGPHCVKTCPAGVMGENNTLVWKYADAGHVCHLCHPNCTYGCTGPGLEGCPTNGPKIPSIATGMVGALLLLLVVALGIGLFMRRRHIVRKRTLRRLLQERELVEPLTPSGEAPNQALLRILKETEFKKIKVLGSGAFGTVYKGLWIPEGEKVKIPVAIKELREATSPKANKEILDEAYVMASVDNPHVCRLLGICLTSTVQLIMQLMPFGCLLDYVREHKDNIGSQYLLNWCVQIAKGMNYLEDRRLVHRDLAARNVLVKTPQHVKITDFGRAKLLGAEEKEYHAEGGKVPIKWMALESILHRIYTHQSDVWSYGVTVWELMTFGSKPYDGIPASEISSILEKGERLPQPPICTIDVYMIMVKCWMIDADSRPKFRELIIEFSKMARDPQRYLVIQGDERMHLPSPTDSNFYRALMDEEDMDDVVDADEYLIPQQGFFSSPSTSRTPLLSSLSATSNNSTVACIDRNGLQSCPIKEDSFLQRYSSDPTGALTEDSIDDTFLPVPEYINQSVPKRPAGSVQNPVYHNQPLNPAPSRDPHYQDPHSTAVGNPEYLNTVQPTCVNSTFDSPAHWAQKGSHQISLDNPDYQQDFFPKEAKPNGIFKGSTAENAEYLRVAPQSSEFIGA
# Test: Assay for Inhibitors of the ERK Signaling Pathway using a Homogeneous Screening Assay: EGFR T790M/L858R Kinase Inhibition
# Conditions: series mostly up to 65.8 µM
# Text: qHTS Assay for Inhibitors of the ERK Signaling Pathway using a Homogeneous Screening Assay
# NIH Chemical Genomics Center [NCGC]
# NIH Molecular Libraries Screening Centers Network [MLSCN]
# Assay Submitter (PI): Dr. Wei Zheng, NCGC/NIH
# The Ras/extracellular-signal-regulated kinase (ERK) mitogen activated protein (MAP) kinase signaling pathway (ERK1/2 cascade) plays is a key role in transmitting signals from the cell surface to the nucleus (Nishida and Gotoh 1993; Chang and Karin, 2001). The cascade is initiated by the small G-protein Ras, which recruits Raf […], where activation occurs. Alternatively, this pathway can be activated by elevating intracellular cAMP.
# Activation of the ERK pathway is essential in increased cell division and cell survival. Sustained and constitutive activation of the ERK pathway, however, has been linked to uncontrolled cell proliferation, increased cell survival, and tumor progression. Thus, the ERK has been as an attractive target for cancer chemotherapy in the past few years (Sebolt-Leopold and Herrera, 2004). Given its physiological and pathological importance, assessment of ERK phosphorylation has been broadly performed in both basic research and drug discovery. Most assays for the measurement of ERK phosphorylation use the antibody-based detection methods, such as western blot and ELISA. These assays require multiple reagent additions with cell wash steps and are not suitable for high-throughput screening.
# The current cell-based ERK phosphorylation assay was performed using AlphaScreen platform. AlphaScreen is a two bead-based proximity-dependent chemical energy transfer luminescent assay platform. The assay reagents (ERK SureFire(TM) kit) were supplied from TGR BioSciences (Australia). In the presence of specific antibodies, phosphorylated ERK will bring "donor" and "acceptor" beads to a proximity range (<200 nm), and subsequently lead a chemical luminescent reaction upon exciting donor beads with 680 nm laser. To validate pathway hits from the cell-based assay, enzyme assays consisting of EGFR tyrosine kinase, Raf and MEK were used as a means of deciphering the enzymes of target for the prioritized group of compounds derived from the HEK-293 cell based assay. The compounds were tested against significant members of the ERK signaling pathway EGFR and EGFR mutants (EGFR L858R, EGFR T790M, and EGFR L858R T790M). In order to establish the specificity of the prioritized compounds for EGFR and EGFR mutants, the compounds were also assayed against other important ERK signaling pathway enzymes, c-RAF and MEK-1.
# NCGC Assay Protocol Summary:
# The HTRF kinase assay (components supplied as kit by Cisbio) was chosen for the EGFR and EGFR mutant enzyme assays that applied the time resolved fluorescence resonance energy transfer (TR-FRET) principle. A peptide substrate is labeled with a biotin that can bind to XL665 labeled streptavidin and the anti-phosphoresidue antibody is labeled with Eu+. Upon phosphorylation of the substrate, the antibody binds to phosphorylated substrate that enables TR-FRET detection in homogenous assay format.
# An HTRF Kinease TK assay kit (Cisbio, Bedford, MA) was used to develop the EGFR and EGFR mutant assays (Harbert et al., 2008. Harbert C, Marshall J, Soh S, Steger K. Development of a HTRF Kinase Assay for Determination of Syk Activity. Current Chemical Genomics. 1: 20-26. 2008). EGFR and EGFR mutants were obtained from Invitrogen. The assay buffer was composed of 50 mM HEPES (pH 7.0), 5 mM MgCl2, 5mM DTT, 0.1 % NaN3, 0.1 % BSA and 0.1 mM orthovanadate.
# The HTRF assays were preformed according to the HTRF Kinease TK kit. Optimization for each enzyme was preformed in 384 well format (data not included). All reagents were dispensed into 1536 well plates.
# (1) Enzyme, […] EGFR at 3 nM final
# (2) Compound, 22 nl, Library Compounds in 0.128 to 10 mM titration series or control
# (3) Reagent, 1.5 ul 10 uM ATP and 0.25 uM substrate final
# (4) Incubation for 30 min, Ambient conditions
# […]
row,Structure (SMILES),Potency
1,O=C1c2ccccc2C(=O)c2c(NCCCN(CCO)CCO)cccc21,inactive
2,Cn1c(=O)[nH]c2nnc(-c3ccc(Cl)c(Cl)c3)nc2c1=O,inactive
3,CCN(CC)CCC(=O)Nc1cccc2c1C(=O)c1ccccc1C2=O,inactive
4,COc1ccc(C(=O)c2ccc(Cl)c([N+](=O)[O-])c2)cc1,inactive
5,CCn1c(=O)c2[nH]c(-c3ccccc3)nc2n(CC)c1=O,inactive
6,Fc1ccc(Nc2ncnc3sc4c(c23)CCC4)cc1F,inactive
7,Cc1ccc2nc(=O)c(NNc3ccccc3)cnc2c1,3.55 µM (active)
8,CNc1cccc2c1C(=O)c1ccccc1C2=O,inactive
9,Cn1nc(-c2ccc(Cl)cc2)nc2c(=O)n(C)c(=O)nc1-2,inactive
10,Cc1ccc(NNc2c(C)nc3ccccc3nc2=O)cc1,inactive
11,CS(=O)(=O)CCNCc1nc(-c2ccc3ncnc(Nc4ccc(OCc5cccc(F)c5)c(Cl)c4)c3c2)cs1,inactive
12,O=C(Nc1nc(-c2ccccc2)cs1)c1ccc(N2CCOCC2)c([N+](=O)[O-])c1,inactive
13,Cc1nc2ccccc2nc(=O)c1NNc1ccccc1,3.16 µM (active)
14,Cn1nc(-c2ccccn2)nc2c(=O)n(C)c(=O)nc1-2,inactive
15,N#C/C(=C(/N)Sc1ccc(N)cc1)c1ccccc1C(F)(F)F,inactive
